Experimental data published in PubChem BioAssay (NCATS).
Inconclusive results are not listed. A call without a number means that no potency is given here. Calls of active or inactive are those of the source. The call rests on the fitted dose curve; in most records, active means well fitted curve in the direction sought with a large enough effect; inconclusive means small, poorly fitted or top-dose-only effect, or another doubt; inactive means no such curve, though single readings can be large; an effect the other way counts as inactive or inconclusive.

Legend:
[1] = P-glycoprotein substrates identified in KB-8-5-11 adenocarcinoma cell line, qHTS therapeutic library screen (AID 1346987); further: nearly all actives have a fitted effect of over 65% in size
Outline: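 Steps: plate 500 KB-8-5-11 cells/well in DMEM + 10% FCS (colchicine removed); pin compounds in dose-response; incubate 72 h, 37 degree C, 5% CO2; add CellTiter-Glo, 5 min; read luminescence.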

[2] = system: Zika virus NS2B-NS3 protease (unlinked complex); assay: Primary screen GU Rhodamine qHTS for Zika virus inhibitors: Unlinked NS2B-NS3 protease assay (AID 1347159); further: nearly all actives have a fitted effect of over 60% in size
Outline: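 Noncovalent NS2B hydrophilic domain/NS3 protease complex (25 nM final) in 10 mM Tris-HCl pH 8.0, 0.01% Tween 20, preincubated 15 min with compounds (up to 114 microM), then 1.5 microM Rhodamine110 substrate. Fluorescence change over 15 min fitted to 4-parameter Hill.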

[3] = system: Zika virus NS2B-NS3 protease (linked construct); assay: Primary screen NINDS Rhodamine qHTS for Zika virus inhibitors (AID 1347160); further: nearly all actives have a fitted effect of over 55% in size
Outline: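 Purified NS2B-NS3 protease with the NS2B hydrophilic domain joined by a flexible linker (25 nM) in 10 mM Tris-HCl pH 8.0, 0.01% Tween 20, preincubated 15 min at RT with compound; Rhodamine110 peptide substrate 1.5 µM; fluorescence change over 15 min; 4-parameter Hill fit.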
Potency means the concentration at half of the fitted maximal effect.

Compound	Potency [1]	Potency [2]	Potency [3]	outcome [1]
CC(C)(O)c1ccc2c(c1)C(=O)C[C@H]1[C@](C)(C(=O)O)CCC[C@]21C	inactive	inactive	inactive	–
CN1CCN(C(=O)c2cc3cc(Cl)ccc3[nH]2)CC1	inactive	inactive	inactive	–
CC1=CCC[C@@H]2[C@@](C)(CCc3ccoc3)[C@H](C(=O)O)CC[C@@]12C	inactive	31.6 µM (active)	inactive	–
C/C=C(/C)C(=O)OC1C2OC2C2(CO2)C2C3OC(=O)C(C)C3CCC12C (stereo not given)	inactive	inactive	inactive	–
CC1C(=O)OCC2=CC[N+]3([O-])CCC(OC(=O)C(C)(O)C1(C)O)C23 (stereo not given)	inactive	inactive	inactive	–
O=C(O)c1cccc(C(=O)CCC2OC(n3cnc4c(=O)[nH]cnc43)C(O)C2O)c1 (stereo not given)	inactive	inactive	inactive	–
C[C@@H]1O[C@@H](O[C@H]2[C@@H]3C=CO[C@@H](O[C@@H]4O[C@H](CO)[C@@H](O)[C@H](O)[C@H]4O)[C@@H]3[C@@]3(CO)O[C@@H]23)[C@H](O)[C@H](OC(=O)/C=C/c2ccc(O)cc2)[C@H]1OC(=O)/C=C/c1ccc(O)cc1	inactive	inactive	inactive	–
O=C(NC1Cc2ccccc2N(C[C@@H](O)CO)C1=O)c1cc2cc(Cl)sc2[nH]1 (stereo not given in full)	inactive	inactive	inactive	–
C/C=C1/[C@H](O[C@@H]2O[C@H](CO)[C@@H](O)[C@H](O)[C@H]2O)OC=C(C(=O)OC)[C@H]1CC(=O)OCCc1ccc(O)c(O)c1	inactive	inactive	inactive	–
O=C(OC1C=C(CO)C2C(OC3OC(CO)C(O)C(O)C3O)OC=CC12O)c1ccc(O)cc1 (stereo not given)	inactive	inactive	inactive	–
CC(C)c1ccc2c(c1)CCC1[C@](C)(C(=O)O)CCC[C@]21C (stereo not given in full)	inactive	20 µM (active)	12.4 µM (active)	–
CC1=CC(=O)CC(C)(C)C1CCC(C)O[C@@H]1O[C@H](CO)[C@@H](O)[C@H](O)[C@H]1O (stereo not given in full)	inactive	inactive	inactive	–
CC(=O)NC1C(OC2CCC3(C)C(CCC4(C)C3CC=C3C5CC(C)(C)CCC5(C(=O)O)C(O)CC34C)C2(C)C)OC(CO)C(O)C1O (stereo not given)	inactive	inactive	inactive	–
C=C1CC23CC1CCC2C12OC(=O)C(C)(C(O)CC1O)C2C3C(=O)O (stereo not given)	inactive	inactive	inactive	–
FC(F)(F)c1nnc2c(Sc3ccccc3)nc3ccc(Cl)cc3n12	4.61 µM (active)	inactive	inactive	–
C=C(C(=O)O)[C@@H]1CC[C@@]2(C)CC[C@@H](O)C(=C)C2C1 (stereo not given in full)	inactive	inactive	inactive	–
CC1(O)CCC2C(C3C1CCC3(C)O)C2(C)C (stereo not given)	inactive	inactive	inactive	–
Cc1ccccc1N1CCN(S(=O)(=O)C[C@]23CC[C@H](C[C@@H]2NC(=O)[C@@H](N)CCS(C)(=O)=O)C3(C)C)CC1	inactive	inactive	inactive	–
COc1cccc2c1c(O)c(C(=O)N(C)c1ccc(C(F)(F)F)cc1)c(=O)n2C	inactive	inactive	inactive	–
C=C1CC[C@@H]2C(C)(C)CCC[C@@]2(C)[C@@H]1CC/C(=C/C(=O)OC)COC(C)=O	inactive	inactive	inactive	–
CC(=O)OC1C(O)C(C)(O)C(/C=C/C(=O)O)C2(C)CCCC(C)(C)C12 (stereo not given)	inactive	inactive	inactive	–
CC(NC(=O)CC(=O)O)C(=O)Nc1ccccc1C(N)=O (stereo not given)	inactive	inactive	inactive	–
C=C(C)C1CCC2(C(=O)OC3OC(COC4OC(CO)C(O)C(O)C4O)C(OC4OC(C)C(O)C(O)C4O)C(O)C3O)CCC3(C(=O)O)C(CCC4C5(C)CCC(=O)C(C)(C)C5CCC43C)C12 (stereo not given)	–	inactive	inactive	inactive [at 9.29 µM]
CC1(C)CC[C@]2(C(=O)O[C@@H]3O[C@H](CO)[C@@H](O)[C@H](O)[C@H]3O)[C@H](O)C[C@]3(C)C(=CCC4[C@@]5(C)CC[C@H](O[C@@H]6OC[C@@H](O)[C@H](O)[C@H]6O)[C@@](C)(C(=O)O)C5CC[C@]43C)[C@@H]2C1 (stereo not given in full)	inactive	inactive	inactive	–
CCNC(=O)C1CC(F)(c2ccc(CN3CCCC3)c(F)c2)C1 (stereo not given)	inactive	inactive	inactive	–
